# Compound activity deposited in PubChem by Bradner/Qi Labs at DFCI.
# The sample as a whole holds a higher share of hits than the screen did.
# CBX7 AlphaScr = blocks human CBX7 binding to H3K27me3 peptide; 66,000 compounds, 1.1% hits; normalised signal (fraction of DMSO) (no concentration beside the values); AlphaScreen His6-CBX7 / biotin-H3K27me3 peptide binding; active compounds read low; O95931; AID 1224903; in the data active = normalised signal below about 0.5
# Target sequence (O95931 whole entry, looked up): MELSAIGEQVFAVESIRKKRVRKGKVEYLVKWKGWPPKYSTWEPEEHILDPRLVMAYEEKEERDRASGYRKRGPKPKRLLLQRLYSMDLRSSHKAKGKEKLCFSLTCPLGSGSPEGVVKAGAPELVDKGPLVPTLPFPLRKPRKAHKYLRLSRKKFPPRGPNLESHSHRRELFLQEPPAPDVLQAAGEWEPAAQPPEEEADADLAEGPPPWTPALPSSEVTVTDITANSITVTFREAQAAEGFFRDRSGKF
# * marks the source's active call; other numbers are inactive results.
SMILES,CBX7 AlphaScr
CC(=O)Nc1nc(C)c(-c2csc(Nc3cccc(C)c3)n2)s1,0.93
COc1ccc(-c2nn(C)c(=O)c3ccccc23)cc1CNS(=O)(=O)c1ccc(C)cc1,0.94
COc1ccc(-c2noc(CCC(=O)NCCN(C)C)n2)cc1,0.89
COC(=O)c1c[nH]n2c(NC3CCCCCC3)c(-c3ccc(C)cc3)nc12,0.43*
CN(C1CCCCC1)S(=O)(=O)c1ccc(C(=O)Nc2nc(-c3ccncc3)cs2)cc1,0.96
COc1cccc(OCC(O)CN2CCC(C)CC2)c1 (stereo not drawn),0.98
Cc1cccc(C(=O)Nc2nnc(Cc3ccc(Cl)cc3)s2)c1,0.96
COc1ccc(NC2c3ccccc3C(=O)N2Cc2ccccc2Cl)cc1OC (stereo not drawn),0.8
COc1ccc(CN2C(=O)c3cccnc3C2Nc2ccc(Br)c(C)c2)cc1 (stereo not drawn),0.15*
O=C(Nc1cc(-c2nc3ccccc3s2)ccc1Cl)c1ncn[nH]1,0.85
C=CCN(CC=C)S(=O)(=O)c1ccc(C(=O)Nc2nnc(CC)o2)cc1,0.064*
Cc1ccc(N2CC(c3nc4ccccc4n3CCOc3ccccc3C)CC2=O)cc1C (stereo not drawn),0.86
COc1cc(Nc2nc(-c3ccc(Cl)cc3)cs2)c(OC)cc1Cl,1
CCCn1c(=O)c(C(=O)NC(C)c2ccccc2)c(O)c2ccccc21 (stereo not drawn),0.28*
CCCN(CCC)S(=O)(=O)c1ccc(C(=O)Nc2nnc(-c3cccs3)o2)cc1,0.93
Cc1ccc(Nc2c(-c3c[nH]c4ccccc34)nc3ccc(Br)cn23)cc1,0.49*
COc1cccc(C(=O)NCCc2cc3ccc(C)c(C)c3[nH]c2=O)c1,1.1
Cc1nc(SCC(=O)Nc2ccnc3ccccc23)[nH]c(=O)c1C,1.2
Nc1c2c(nc3ccccc13)N(c1ccc(Cl)c(Cl)c1)CC2,1
O=C(NCCc1ccc(Cl)cc1)c1ccc2c(c1)N(Cc1cccc(Cl)c1)C(=O)CS2,1.1
O=C(Nc1nc(-c2ccc(Cl)cc2)cs1)c1ccc2c(c1)OCO2,1.1
CCCc1cc(-c2nc(-c3cccc([N+](=O)[O-])c3)cs2)ccn1,0.43*
CC(C)c1ccc(N(C)S(=O)(=O)c2ccc3[nH]cc(C(=O)N4CCCC4)c(=O)c3c2)cc1,1.1
CCOC(=O)c1oc2ccccc2c1NC(=O)c1ccc(S(=O)(=O)N(C)C2CCCCC2)cc1,1.1
CN1CCN(CCCNC(=O)CN2CCN(Cc3ccc(Cl)cc3)C2=O)CC1,0.83
SMILES,CBX7 AlphaScr
CCOc1ccc(CCNC(=O)CCc2c(C)nc3cc(-c4ccc(Cl)cc4)nn3c2C)cc1,1
COc1ccc(C(CC(=O)c2ccco2)Sc2cccc3cccnc23)cc1OC (stereo not drawn),0.005*
CCN(Cc1c(C)[nH]c2ccccc2c1=O)C1CCCCC1,1
COc1ccc(NC(=O)c2c[nH]n3c(=O)cc(C4CCNCC4)nc23)cc1OC,0.96
CC(C)Oc1ccc(C(=O)Nc2c3c(nn2-c2ccc(Cl)cc2)CS(=O)(=O)C3)cc1,0.92
CC(C)n1cnc2cc(NCc3ccc(Cl)cc3)ccc21,0.4*
COc1cccc(NC(=O)C(=O)NCCCn2ccnc2)c1,0.87
Cc1ccc(C)c(Cn2c(=O)n(CCCCCC(=O)NCc3ccccc3)c(=O)c3sccc32)c1,1
COc1ccccc1N1CCN(Cc2cc(Br)c(O)c3ncccc23)CC1,0.013*
O=C(Nc1cccc(-c2nc3ccccc3[nH]2)c1)c1cc2ccccc2o1,0.86
CCCCC(=O)Nc1c2c(nn1-c1ccc(F)cc1)CSC2,0.95
COc1ccc(CCNC(=O)C2CCN(S(=O)(=O)c3cccc4cccnc34)CC2)cc1OC,1
COC(=O)CC1Oc2ccc(Cl)cc2NC1=O (stereo not drawn),0.96
CC(NC(=O)c1cccnc1)C(c1cccs1)N1CCN(Cc2ccccc2)CC1 (stereo not drawn),1
Cc1nc2ncccn2c1-c1csc(Nc2ccc(C(=O)O)cc2)n1,1
CC(=O)Nc1ccc(NS(=O)(=O)c2ccc3[nH]cc(C(=O)O)c(=O)c3c2)cc1,0.66
OC1(c2cnn(Cc3ccccc3)n2)CCCCC1,1
CC(C)c1ccc2oc(-c3ccc(NC(=O)c4ccccc4F)cc3)nc2c1,1
Cc1ccc(NC(=O)Cn2cnc3sc(C(=O)Nc4cccc(C)c4C)c(C)c3c2=O)cc1Cl,1
CC1CCCCN1CCCNC(=O)c1ccc2c(c1)NC(=O)c1ccccc1S2 (stereo not drawn),0.98
CCOC(=O)c1cnc2c(C)cc(C)cc2c1Nc1ccc(C)cc1,1.3
COc1ccc(Nc2nc(-c3ccc(Br)cc3)cs2)cc1,0.9
CCCCOc1ccc(-c2nc3ncccn3c2NC2CCCCC2)cc1,0.94
COc1ccc(CN2C(=O)N(c3ccc(OC)cc3)C(=O)C2CC(=O)Nc2ccc(Cl)cc2)cc1 (stereo not drawn),1
O=S(=O)(c1ccccc1)c1nc(-c2ccccc2F)oc1N1CCCCC1,0.49*
SMILES,CBX7 AlphaScr
COc1ccc(OC)c(C2=NOC(C(=O)N3CCC(Cc4ccccc4)CC3)C2)c1 (stereo not drawn),0.7
O=C(Cn1nc(Cc2cccnc2)c2ccccc2c1=O)NCCCN1CCOCC1,1
O=C(Nc1nc(-c2ccncc2)cs1)c1ccc(S(=O)(=O)N2CCCCCC2)cc1,1
Cc1ccc2c(c1)Oc1cc([N+](=O)[O-])cc(Oc3cccc(Cl)c3Cl)c1C(=O)N2,0.2*
CCN(CCCNC(=O)CCc1nc(-c2ccc(OC)cc2)no1)c1cccc(C)c1,0.42*
COc1cccc(CNC(=O)c2nnc(Cc3ccc(F)cc3)o2)c1,0.83
COCCCNC(=O)CSCc1nc(-c2ccc(Cl)cc2)oc1C,1
O=C(CC(C(=O)N1CCc2ccccc21)n1ccnc1)NCCCN1CCOCC1 (stereo not drawn),0.99
Cc1ccccc1N1C(=O)c2ccccc2C1Nc1ccc(Br)cc1F (stereo not drawn),0.97
Brc1ccc(-c2nc(-c3ccccc3)c(-c3ccc(Sc4ccccc4)cc3)[nH]2)cc1,0.86
Cc1ccc(C)c(-c2csc(Nc3ccc(Cl)cc3)n2)c1,0.99
Cc1ccc(NC(=O)CCc2c(C)nc3cc(-c4cccc(F)c4)nn3c2C)c(Cl)c1,1
COc1ccccc1C(=O)Nc1nc2ccccc2n1CCOc1ccccc1,0.84
CC(C)C1Nc2ccc(C(=O)N3CCC(Cc4ccccc4)CC3)cc2NC1=O (stereo not drawn),0.79
CCN(c1ccccc1)S(=O)(=O)c1ccc(C(=O)Nc2nnc(C)o2)cc1,0.052*
Cc1nc(N2CCC(C)CC2)c2c(C)c(C(=O)N3CCCC3)sc2n1,0.87
CCN(CC)c1ccc(NC2c3ccccc3C(=O)N2c2ccc(Cl)cn2)c(C)c1 (stereo not drawn),0.065*
NC(=O)c1c(NC(=O)CN2CCCCC2)sc2c1CCCC2,0.96
O=C(CS(=O)(=O)c1nc(-c2ccccc2)cn1-c1ccc(Cl)cc1)Nc1ccc(F)cc1,0.86
CCOC(=O)c1ccc(NC(=O)CC2C(=O)N(c3cccc(OC)c3)C(=O)N2CCC(C)C)cc1 (stereo not drawn),0.98
O=C1CN(C(=O)c2ccccc2C(F)(F)F)C(c2ccc(F)cc2)c2cc(F)ccc2N1 (stereo not drawn),1.1
COc1cc2c(cc1OC)C1C(C(=O)Nc3ccc(Cl)cn3)c3ccccc3C(=O)N1CC2 (stereo not drawn),0.93
CCCCN1C(=O)CN(C2CCC(C)CC2)C(=O)C1c1ccc(OC(C)C)c(OC)c1 (stereo not drawn),0.91
O=C(CCCN1Cc2ccccc2C1)Nc1c2c(nc3c1CCC3)CCCC2,1
CCOc1ccc(-c2nnc(Nc3ccc(C(=O)N4CCCCC4)cc3)c3ccccc23)cc1,1.1
COC(=O)c1c[nH]n2c(=O)c(Cc3ccccc3C)c(C)nc12,1.1
CCc1ccc(Nc2cc(C(=O)NCCc3ccc(Cl)cc3)c3ccccc3n2)cc1,0.93
Cc1csc(NC(=O)c2cc3c(s2)-c2c(C)cccc2OC3)n1,1.1
